The full data set covers some 8,800 targets. This sample favours those with a hit. About 0.5% of all pairs of compound and target were hits. Unmarked numbers belong to inactive results.
What was measured:
Test in all cases: log2 fold change, soluble protein after heating vs DMSO (PISA); higher = thermal stabilisation; K562 lysate, 10 uM; active = over 0.2 and 3.5 SD of the protein, either way, in both replicates (recomputed)
[1] = compound: C#Cc1cccc(Nc2ncnc3cc(OCCOC)c(OCCOC)cc23)c1 [erlotinib]
How it was run: (§1)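 K562 pellets were dounce-homogenised in PBS pH 7.4 with 1 mM MgCl2, and the crude extract at 1 mg/mL protein was treated with 10 μM compound for 30 min. Aliquots were heated for 3 min across 48°C-58°C, pooled, and brought to 0.5% NP-40 at 4°C; soluble protein was the supernatant after 21,000xg for 90 min. Soluble protein was quantified by TMTpro 16plex LC-MS/MS with channel sums equalised, and reported as log2 fold change in thermal stability against DMSO controls, with values from duplicates.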

[2] = compound: C/C(=N\NC(=O)C1=CC(=CC=C1)S(=O)(=O)N2CCOCC2)/C3=C(C=CC(=C3)Cl)O
How it was run: as §1

[3] = compound: C1=CC(=CC=C1C2=NC3=C(N2)C=C(C=C3)C(=O)N)OC4=CC=C(C=C4)Cl
How it was run: as §1

[4] = compound: C1=CC2=C(C=CC(=C2)/C=C\3/C(=O)NC(=NCC4=CC=CS4)S3)N=C1
How it was run: as §1

[5] = compound: C1=CC2=NC=CN=C2C=C1/C=C/3\C(=O)NC(=O)S3
How it was run: as §1

[6] = compound: C1=CC=C(C=C1)C2=NC(=C(N2)C3=CC=NC=C3)C4=CC(=C(C=C4)Cl)O
How it was run: as §1

[7] = compound: C1=CC=C2C(=C1)C3=NNC4=CC=CC(=C43)C2=O
How it was run: as §1

[8] = compound: C1CCN(C1)C(=O)NC2=CC=CC(=C2)NC3=NC=C(C(=N3)NCCC4=CN=CN4)Br
How it was run: as §1

[9] = compound: C1CN(CCC1(CC2=CC=C(C=C2)Cl)N)C3=NC=NC4=C3C=CN4
How it was run: as §1

[10] = compound: C1COCCN1CCN2C3=CC=CC=C3N=C2NC(=O)C4=CC(=CC=C4)[N+](=O)[O-] [IRAK-1-4 Inhibitor I]
How it was run: as §1

[11] = compound: C=CC(=O)N1CCC[C@@H](n2nc(-c3ccc(Oc4ccccc4)cc3)c3c(N)ncnc32)C1 [ibrutinib]
How it was run: as §1

[12] = compound: CC(=O)c1cnc2ccc(-c3cc(Cl)c(O)c(Cl)c3)nc2c1N[C@H]1CC[C@H](CN(C)C)CC1
How it was run: as §1

[13] = compound: CC(C)(C)Cn1c(N)nc2ccc(-c3[nH]c(C(C)(C)C)nc3-c3ccc(F)cc3)nc21 [ralimetinib]
How it was run: as §1

[14] = compound: CC(C)(O)CC(=O)NCCn1ccc2ncnc(Nc3ccc(Oc4cccc(C(F)(F)F)c4)c(Cl)c3)c21
How it was run: as §1

[15] = compound: CC(C)C1=C2N=C(C=C(N2N=C1)NCC3=CC=CC=C3)NCCCCCCN
How it was run: as §1

[16] = compound: CC1=C(C(CC(=O)N1)C2=CC=C(C=C2)C(F)(F)F)C(=O)NC3=C(C=C4C(=C3)C=NN4)F
How it was run: as §1

[17] = compound: CC1=C(C2=C(C=C1)C(=O)C3=CC=CC=C3N2CCCN)C
How it was run: as §1

[18] = compound: CC1=C(C=C(C=C1)NC(=O)C2=CC(=CC=C2)C(C)(C)C#N)NC3=CC4=C(C=C3)N=CN(C4=O)C
How it was run: as §1

[19] = compound: CC1=C(C=C(C=C1)NC(=O)C2=CC(=CC=C2)N(C)C)NC(=O)C3=CC=C(C=C3)O
How it was run: as §1

[20] = compound: CC1=CC=C(C=C1)SC2=C3C=C(SC3=CN=C2)C(=O)N
How it was run: as §1

Sequence of UniProt Q9H6R7 (Q9H6R7 whole entry, looked up): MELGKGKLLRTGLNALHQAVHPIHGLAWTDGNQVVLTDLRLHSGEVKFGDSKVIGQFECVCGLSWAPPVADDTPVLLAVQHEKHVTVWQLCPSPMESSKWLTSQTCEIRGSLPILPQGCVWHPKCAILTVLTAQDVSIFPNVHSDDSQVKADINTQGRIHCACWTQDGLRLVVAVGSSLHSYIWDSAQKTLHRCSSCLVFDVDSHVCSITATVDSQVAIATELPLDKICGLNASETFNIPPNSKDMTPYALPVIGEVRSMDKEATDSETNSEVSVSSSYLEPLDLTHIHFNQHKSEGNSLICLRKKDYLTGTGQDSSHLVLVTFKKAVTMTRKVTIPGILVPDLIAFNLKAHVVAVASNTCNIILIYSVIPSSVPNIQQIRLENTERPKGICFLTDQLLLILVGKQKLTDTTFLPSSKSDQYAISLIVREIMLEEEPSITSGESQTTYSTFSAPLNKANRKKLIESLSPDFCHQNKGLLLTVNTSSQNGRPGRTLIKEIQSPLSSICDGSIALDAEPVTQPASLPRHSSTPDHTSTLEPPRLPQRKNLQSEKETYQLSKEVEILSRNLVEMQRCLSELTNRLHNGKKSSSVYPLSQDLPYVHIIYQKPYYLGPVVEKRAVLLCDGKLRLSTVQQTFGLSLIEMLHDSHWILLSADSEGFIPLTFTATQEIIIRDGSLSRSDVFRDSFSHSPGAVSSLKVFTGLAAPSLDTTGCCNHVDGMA
Sequence of UniProt P26640 (P26640 whole entry, looked up): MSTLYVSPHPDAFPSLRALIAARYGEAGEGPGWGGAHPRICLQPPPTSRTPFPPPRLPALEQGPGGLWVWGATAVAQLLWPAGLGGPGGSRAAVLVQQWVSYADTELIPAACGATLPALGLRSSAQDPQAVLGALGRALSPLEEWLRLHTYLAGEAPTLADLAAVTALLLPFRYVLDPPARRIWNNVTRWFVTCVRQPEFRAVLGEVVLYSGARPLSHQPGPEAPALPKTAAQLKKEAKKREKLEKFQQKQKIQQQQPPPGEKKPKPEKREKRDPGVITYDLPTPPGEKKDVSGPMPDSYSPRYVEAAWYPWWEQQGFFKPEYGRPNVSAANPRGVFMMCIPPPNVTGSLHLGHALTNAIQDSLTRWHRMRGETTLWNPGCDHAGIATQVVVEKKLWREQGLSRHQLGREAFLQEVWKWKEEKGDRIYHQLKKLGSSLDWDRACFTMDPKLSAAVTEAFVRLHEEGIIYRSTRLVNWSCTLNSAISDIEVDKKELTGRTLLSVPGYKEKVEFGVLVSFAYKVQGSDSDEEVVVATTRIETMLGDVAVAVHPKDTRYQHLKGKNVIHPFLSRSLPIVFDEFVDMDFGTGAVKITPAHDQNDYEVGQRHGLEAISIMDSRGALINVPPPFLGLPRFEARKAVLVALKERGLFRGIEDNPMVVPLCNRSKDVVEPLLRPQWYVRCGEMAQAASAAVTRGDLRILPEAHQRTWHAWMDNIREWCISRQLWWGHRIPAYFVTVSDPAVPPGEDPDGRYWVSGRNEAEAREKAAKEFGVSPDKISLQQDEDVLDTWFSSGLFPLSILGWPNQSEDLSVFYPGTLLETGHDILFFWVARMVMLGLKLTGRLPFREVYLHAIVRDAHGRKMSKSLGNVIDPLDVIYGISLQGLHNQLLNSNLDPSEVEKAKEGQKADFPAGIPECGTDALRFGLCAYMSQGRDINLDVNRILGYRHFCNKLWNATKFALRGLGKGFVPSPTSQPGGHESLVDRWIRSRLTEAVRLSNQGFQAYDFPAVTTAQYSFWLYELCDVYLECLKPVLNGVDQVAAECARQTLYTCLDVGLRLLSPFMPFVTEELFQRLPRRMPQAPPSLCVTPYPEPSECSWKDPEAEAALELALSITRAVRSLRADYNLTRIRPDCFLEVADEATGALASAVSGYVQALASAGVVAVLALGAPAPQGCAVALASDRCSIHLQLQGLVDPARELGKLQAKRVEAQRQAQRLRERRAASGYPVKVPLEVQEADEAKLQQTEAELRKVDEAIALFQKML
Sequence of UniProt Q9Y5J1 (Q9Y5J1 whole entry, looked up): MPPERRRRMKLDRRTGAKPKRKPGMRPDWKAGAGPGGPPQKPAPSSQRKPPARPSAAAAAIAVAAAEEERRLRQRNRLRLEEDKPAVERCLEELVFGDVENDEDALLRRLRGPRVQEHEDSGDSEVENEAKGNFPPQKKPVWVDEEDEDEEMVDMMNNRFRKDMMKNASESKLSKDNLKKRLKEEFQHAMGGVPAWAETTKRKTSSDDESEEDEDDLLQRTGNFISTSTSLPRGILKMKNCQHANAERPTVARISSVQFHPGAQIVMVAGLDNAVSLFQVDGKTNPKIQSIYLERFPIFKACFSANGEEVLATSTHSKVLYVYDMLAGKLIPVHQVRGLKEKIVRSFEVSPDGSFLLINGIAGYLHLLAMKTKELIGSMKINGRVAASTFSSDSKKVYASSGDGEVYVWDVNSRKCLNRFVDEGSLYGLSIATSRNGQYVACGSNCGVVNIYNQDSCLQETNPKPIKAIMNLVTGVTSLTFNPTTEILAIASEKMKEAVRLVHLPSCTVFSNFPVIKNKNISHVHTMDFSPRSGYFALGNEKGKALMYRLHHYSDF
Sequence of UniProt Q9UBK9 (Q9UBK9 whole entry, looked up): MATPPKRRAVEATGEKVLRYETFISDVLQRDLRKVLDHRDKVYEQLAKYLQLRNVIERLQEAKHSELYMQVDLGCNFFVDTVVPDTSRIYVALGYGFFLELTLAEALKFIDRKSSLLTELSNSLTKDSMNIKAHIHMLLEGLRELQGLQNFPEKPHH
Sequence of UniProt Q9NZ43 (Q9NZ43 whole entry, looked up): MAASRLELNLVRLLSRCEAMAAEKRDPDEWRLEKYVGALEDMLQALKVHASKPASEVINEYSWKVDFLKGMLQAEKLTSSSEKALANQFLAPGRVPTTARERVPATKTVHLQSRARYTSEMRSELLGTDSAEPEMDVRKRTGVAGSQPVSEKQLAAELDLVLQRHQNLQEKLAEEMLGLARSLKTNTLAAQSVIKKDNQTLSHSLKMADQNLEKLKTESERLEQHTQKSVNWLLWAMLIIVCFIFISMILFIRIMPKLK
Sequence of UniProt Q96QU8 (Q96QU8 whole entry, looked up): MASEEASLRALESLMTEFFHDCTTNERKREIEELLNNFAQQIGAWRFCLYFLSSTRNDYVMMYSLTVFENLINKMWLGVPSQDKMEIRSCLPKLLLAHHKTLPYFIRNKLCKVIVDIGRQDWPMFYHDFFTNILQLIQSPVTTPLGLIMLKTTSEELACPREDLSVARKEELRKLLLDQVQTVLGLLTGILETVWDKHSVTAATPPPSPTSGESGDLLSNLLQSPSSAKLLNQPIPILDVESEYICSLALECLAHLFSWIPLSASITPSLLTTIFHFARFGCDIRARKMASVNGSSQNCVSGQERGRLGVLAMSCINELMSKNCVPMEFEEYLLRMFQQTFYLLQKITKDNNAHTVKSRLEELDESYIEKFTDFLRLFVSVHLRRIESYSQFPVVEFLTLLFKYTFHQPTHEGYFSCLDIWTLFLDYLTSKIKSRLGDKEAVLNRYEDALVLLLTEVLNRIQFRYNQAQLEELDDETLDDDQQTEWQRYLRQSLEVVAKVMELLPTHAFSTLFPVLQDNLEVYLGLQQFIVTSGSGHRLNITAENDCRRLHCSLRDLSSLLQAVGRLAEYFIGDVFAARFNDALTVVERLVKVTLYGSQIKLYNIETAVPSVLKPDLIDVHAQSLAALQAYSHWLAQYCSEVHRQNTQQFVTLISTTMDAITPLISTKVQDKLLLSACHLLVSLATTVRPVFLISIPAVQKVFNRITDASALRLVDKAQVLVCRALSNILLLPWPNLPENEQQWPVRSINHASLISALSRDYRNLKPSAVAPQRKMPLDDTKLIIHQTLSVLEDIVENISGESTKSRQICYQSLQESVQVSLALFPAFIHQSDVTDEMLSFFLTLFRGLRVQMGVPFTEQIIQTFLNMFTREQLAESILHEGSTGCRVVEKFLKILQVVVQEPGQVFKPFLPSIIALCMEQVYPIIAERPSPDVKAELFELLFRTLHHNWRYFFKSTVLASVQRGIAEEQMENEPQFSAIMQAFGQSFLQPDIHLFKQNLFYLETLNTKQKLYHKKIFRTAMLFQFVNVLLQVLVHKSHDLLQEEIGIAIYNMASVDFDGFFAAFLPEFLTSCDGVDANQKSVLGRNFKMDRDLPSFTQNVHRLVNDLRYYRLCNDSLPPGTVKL
Sequence of UniProt P04004 (P04004 whole entry, looked up): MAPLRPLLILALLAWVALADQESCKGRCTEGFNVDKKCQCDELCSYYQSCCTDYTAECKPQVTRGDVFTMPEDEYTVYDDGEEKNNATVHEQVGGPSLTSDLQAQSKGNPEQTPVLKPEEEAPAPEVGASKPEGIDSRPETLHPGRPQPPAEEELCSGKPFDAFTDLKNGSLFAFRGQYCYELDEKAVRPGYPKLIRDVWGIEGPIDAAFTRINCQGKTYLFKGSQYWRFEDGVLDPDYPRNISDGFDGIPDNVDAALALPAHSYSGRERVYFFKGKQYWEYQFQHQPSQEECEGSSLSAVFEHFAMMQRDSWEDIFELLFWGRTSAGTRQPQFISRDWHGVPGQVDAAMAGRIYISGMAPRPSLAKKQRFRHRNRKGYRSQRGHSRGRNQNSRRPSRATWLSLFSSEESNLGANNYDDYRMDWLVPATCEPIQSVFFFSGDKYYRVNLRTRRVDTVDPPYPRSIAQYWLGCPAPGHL
Sequence of UniProt A8MPS7 (A8MPS7 whole entry, looked up): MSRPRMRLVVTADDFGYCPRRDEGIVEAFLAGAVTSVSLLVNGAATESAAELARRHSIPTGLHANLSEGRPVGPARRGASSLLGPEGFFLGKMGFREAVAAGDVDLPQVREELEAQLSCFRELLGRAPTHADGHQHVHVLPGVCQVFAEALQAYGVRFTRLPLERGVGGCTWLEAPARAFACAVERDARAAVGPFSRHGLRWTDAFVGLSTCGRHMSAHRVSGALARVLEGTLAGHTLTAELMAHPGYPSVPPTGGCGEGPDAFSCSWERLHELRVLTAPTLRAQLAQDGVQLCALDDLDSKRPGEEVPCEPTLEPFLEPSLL

Row | Target | log2 fold change [1] | log2 fold change [2] | log2 fold change [3] | log2 fold change [4] | log2 fold change [5] | log2 fold change [6] | log2 fold change [7] | log2 fold change [8] | log2 fold change [9] | log2 fold change [10] | log2 fold change [11] | log2 fold change [12] | log2 fold change [13] | log2 fold change [14] | log2 fold change [15] | log2 fold change [16] | log2 fold change [17] | log2 fold change [18] | log2 fold change [19] | log2 fold change [20]
1 | XPNPEP1 isoform 3 (UniProt Q9NQW7) | -0.001 | 0.023 | -0.019 | 0.001 | -0.007 | -0.005 | -0.011 | -0.006 | 0.005 | 0.009 | 0.012 | -0.007 | 0.017 | -0.026 | -0.009 | 0.007 | -0.026 | -0.025 | -0.005 | 0.002
2 | USE1 (UniProt Q9NZ43) | 0.019 | 0.31 (active) | -0.026 | -0.062 | 0 | -0.038 | -0.06 | 0.019 | 0.025 | 0.056 | -0.039 | -0.026 | -0.095 | -0.102 | -0.086 | 0.024 | -0.025 | -0.007 | 0.007 | 0.027
3 | USP48 isoform 8 (UniProt Q86UV5) | 0.001 | -0.059 | -0.011 | -0.008 | 0.005 | 0.02 | -0.02 | 0 | 0.018 | -0.014 | -0.02 | -0.014 | 0.004 | 0 | -0.005 | 0.007 | -0.005 | 0.001 | 0 | -0.01
4 | YDJC (UniProt A8MPS7) | -0.083 | 0.036 | -0.011 | -0.012 | -0.01 | 0.029 | -0.065 | -0.034 | 0.029 | -0.023 | 0.024 | 0.023 | -0.015 | -0.064 | -0.028 | 0.052 | -0.034 | 0.011 | 0.022 | 0.021
5 | WDCP (UniProt Q9H6R7) | -0.06 | 0.091 | 0.079 | 0.018 | 0.024 | 0 | -0.011 | -0.022 | 0.002 | 0.024 | 0.021 | 0.021 | -0.006 | -0.045 | -0.027 | -0.023 | -0.041 | 0 | 0.01 | 0.049
6 | ZMYM2 (UniProt Q9UBW7) | 0.036 | -0.049 | 0.038 | 0.073 | -0.022 | 0.053 | -0.05 | -0.209 | 0.116 | 0.07 | -0.029 | -0.059 | -0.037 | -0.106 | -0.039 | -0.008 | -0.018 | 0.004 | 0.04 | -0.068
7 | VTN (UniProt P04004) | -0.065 | -0.006 | 0.003 | -0.033 | 0.107 | -0.096 | -0.129 | -0.065 | -0.042 | 0.043 | -0.019 | -0.007 | 0.01 | -0.044 | 0.028 | 0.088 | 0.017 | -0.011 | 0.155 | -0.04
8 | VPS16 (UniProt Q9H269) | 0.059 | 0.026 | 0.048 | 0.024 | -0.03 | 0.048 | -0.075 | 0.03 | 0.023 | 0.025 | 0.009 | 0.017 | -0.012 | -0.038 | -0.014 | -0.015 | -0.029 | 0.019 | 0.031 | 0
9 | VAV3 isoform 4 (UniProt Q9UKW4) | 0.035 | 1.07 | -0.029 | -0.144 | 0.117 | 0.012 | -0.133 | 0.148 | -0.08 | -0.017 | 0.068 | -0.109 | -0.049 | -0.013 | -0.028 | -0.013 | 0.085 | -0.03 | -0.026 | 0.058
10 | XPOT (UniProt O43592) | 0.017 | -0.013 | -0.041 | -0.003 | 0.032 | -0.011 | -0.021 | -0.004 | 0.025 | 0.016 | -0.012 | 0.009 | 0.006 | -0.038 | -0.014 | 0 | 0.013 | 0.016 | 0.007 | 0.018
11 | UXT isoform 2 (UniProt Q9UBK9) | 0.012 | -0.036 | 0.033 | 0.021 | -0.054 | 0.035 | 0.012 | -0.033 | 0.186 | 0.007 | -0.078 | -0.018 | -0.063 | -0.075 | 0.006 | -0.035 | -0.091 | 0 | -0.015 | -0.032
12 | XAB2 (UniProt Q9HCS7) | 0.049 | -0.088 | -0.012 | 0.076 | 0.093 | 0.012 | -0.041 | 0.071 | -0.014 | 0.004 | -0.089 | -0.048 | -0.002 | -0.051 | -0.011 | 0.014 | -0.032 | 0.013 | 0.03 | -0.024
13 | UTP18 (UniProt Q9Y5J1) | 0.055 | 0.072 | 0.051 | -0.056 | 0.129 | 0.038 | -0.068 | -0.122 | 0.107 | -0.031 | 0.125 | -0.031 | 0.002 | -0.017 | 0.033 | 0.057 | -0.085 | -0.017 | 0.028 | 0.023
14 | XPO6 (UniProt Q96QU8) | 0.091 | -0.024 | -0.028 | 0.031 | -0.012 | -0.003 | -0.072 | -0.007 | -0.028 | 0.003 | -0.013 | 0.018 | 0.006 | -0.006 | -0.033 | -0.003 | -0.024 | 0.028 | 0.062 | -0.006
15 | VARS (UniProt P26640) | 0.031 | 0.035 | -0.031 | 0.007 | 0.03 | 0.019 | -0.035 | 0.021 | -0.002 | 0.011 | 0.015 | -0.003 | 0.042 | 0.018 | 0.032 | 0.006 | -0.047 | 0.001 | 0.041 | 0.035

From the supplement of paper PMC10849652
